We go through 16 compounds from PubChem BioAssay (Tox21).

Records with an inconclusive call do not appear. A call without a number means that no potency is given here. Values without a mark were called inactive. Calls of active or inactive are those of the source. The call rests on the fitted dose curve.

The assay in a line: p53 small molecule agonists, cell-based qHTS assay with human liver microsomes (AID 1963577).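 Further: p53 response element beta-lactamase reporter cells with liver microsomes plus NADPH.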 The note with it: HCT-116 p53RE-bla with human liver microsomes, ratio, 16 h; series mostly up to 66 µM; activation: at the top concentration. Put shortly:
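With metabolic activation: human liver microsomes (0.5 mg/mL final) plus NADPH (0.5 mg/mL final) added alongside compounds to p53RE-bla cells; 16 h 37 C exposure; beta-lactamase read by LiveBLAzer fluorescence.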
For `C[C@]12C=CC(=O)C=C1CC[C@H]1[C@@H]3C[C@@H](O)[C@](O)(C(=O)CO)[C@@]3(C)C[C@H](O)[C@@]12F`, the Potency result was “inactive”.
`Cc1cc(C)c(O)c(C)c1`: the Potency entry is “inactive”.
For `CN(C)c1ccc(C(=C2C=CC(=[N+](C)C)C=C2)c2ccccc2)cc1`, the Potency result was “inactive”.
Consider `c1ccc2cc(Nc3ccc(Nc4ccc5ccccc5c4)cc3)ccc2c1`, for which the “activation” value is 0.129%.
Turning to `COc1ccc([C@@H]2CC(=O)c3c(O)cc(O[C@@H]4O[C@H](CO[C@@H]5O[C@@H](C)[C@H](O)[C@@H](O)[C@H]5O)[C@@H](O)[C@H](O)[C@H]4O)cc3O2)cc1OC`, the Potency result is “inactive”.
As for `Oc1c(Cl)cc(Cl)c(Cl)c1Cl`, the “activation” value is 3.46%.
In the case of `CC1(C)C(=O)N(Cl)C(=O)N1Cl`, the Potency entry was “inactive”.
For the compound `Cc1ccc(C)c(O)c1`, the Potency result was “inactive”.
Still for that read-out and setting: to `CCCCCCCCCCO` belongs “inactive”; to `O=S(=O)(O)c1ccc2cc(O)ccc2c1`, “inactive”; to `Oc1ccc(Cc2ccccc2O)cc1`, “inactive”.
The same measure, in the same setting: to `CC1(C)[C@@H]2CC[C@@]1(C)C(=O)C2` belongs “inactive”; to `CCCCOCCOCCOC(C)=O`, “inactive”; to `CC(=O)CC(=O)N(C)C`, “inactive”.
`C=CCCCCCCCCCC`: the Potency entry was “inactive”.
With `O=C(CC(C(=O)OC1CCCCC1)S(=O)(=O)O)OC1CCCCC1` (stereo unspecified), the “activation” value was 1.31%.
